D1 potentiator – Potentiators of Human D1 Dopamine Receptor: qHTS; HEK293 TREx D1 cells, calcium flux, dopamine EC20 potentiation; potentiation, % at 10 µM; hit rate 0.036% among 360,000; D(1A) dopamine receptor (Homo sapiens), P21728; AID 504651, 2011; in the data active = potentiation above about 30%; note: 0% is about no effect
Target sequence (P21728 whole entry, looked up): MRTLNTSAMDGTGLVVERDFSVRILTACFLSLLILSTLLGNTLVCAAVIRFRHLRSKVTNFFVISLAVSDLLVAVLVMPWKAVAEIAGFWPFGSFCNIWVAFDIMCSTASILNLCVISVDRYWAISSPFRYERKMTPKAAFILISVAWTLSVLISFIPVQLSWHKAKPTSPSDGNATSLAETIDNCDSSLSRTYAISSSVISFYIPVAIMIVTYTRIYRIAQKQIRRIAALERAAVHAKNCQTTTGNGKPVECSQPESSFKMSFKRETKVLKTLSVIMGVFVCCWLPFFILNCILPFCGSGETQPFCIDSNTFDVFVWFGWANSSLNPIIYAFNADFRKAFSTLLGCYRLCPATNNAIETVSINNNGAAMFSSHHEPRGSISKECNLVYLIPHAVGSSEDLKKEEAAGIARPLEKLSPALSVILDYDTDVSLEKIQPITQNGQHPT
D1 antagonist – Antagonist of Human D 1 Dopamine Receptor: qHTS. D(1A) dopamine receptor (Homo sapiens), P21728. HEK293 TREx D1 cells, calcium flux, dopamine EC80; stronger effect = lower value. activity change, negative = inhibition, % at 10 µM. hit rate 3.2% among 360,000. AID 504652, 2011; in the data active = activity change below about -30%; note: % is set by controls: 0 for no effect and ±100 for the full control effect
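Inducible Hek293 Trex D1 cells (tetracycline, overnight, 30 C). Calcium dye 30–90 min RT. Antagonist mode: EC80 dopamine added after 180 s compound read.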
D1 agonist – Allosteric Agonists of the Human D1 Dopamine Receptor: qHTS | activation, % at 2 µM | AID 504660, 2011 | HEK293 T-REx D1 cells, calcium flux, agonist mode | hit rate 1% among 360,000; note: 0% is about no effect
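Inducible HEK293 T-REx D1 cells, force-coupled to calcium signalling, were plated at 4000 cells/well with tetracycline and held overnight at 30 C. After no-wash calcium dye loading, compound-evoked calcium rise over 180 s flagged agonists.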
TRHR agonist – qHTS for Small Molecule Agonists and Allosteric Enhancers of Human TRH Receptor: Primary Screen for Agonists; activation, % at 2 µM; hit rate 0.18% among 360,000; TRHR cells, calcium flux fluo-8, FDSS agonist mode; Thyrotropin-releasing hormone receptor (Homo sapiens), P34981; AID 493084, 2011; note: 0% is about no effect
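In this calcium-flux screen, cells bearing human TRHR are dye-loaded with fluo-8, baselined for 10 cycles, then exposed to library compounds; positive kinetic calcium responses during the agonist phase mark hits, with TRH as control.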
TRHR enhancer – qHTS for Small Molecule Agonists and Allosteric Enhancers of Human TRH Receptor: Primary Screen for Enhancers | AID 493056, 2011 | hit rate 0.66% among 360,000 | TRHR cells, fluo-8 calcium fluorescence, EC20 TRH enhancement | Thyrotropin-releasing hormone receptor (Homo sapiens), P34981 | enhancement, % at 2 µM; in the data active = enhancement above about 30%; note: 0% is about no effect
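Enhancer read-out: after compound pinning and an initial kinetic agonist-mode read, an EC20 of TRH (10 nM final) was injected and fluo-8 calcium signal (Ex 480/Em 530) followed at 1 s/cycle for 100 cycles in TRHR-expressing cells.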
Numbers without * were called inactive; . = no result given. This is a sample that favours compounds with a hit; in the whole collection about 4.6% have one here. Cut-off read from the data, not from the text of the source, unless noted: active = activation above about 30%; inactive = the rest.

SMILES	D1 potentiator	D1 antagonist	D1 agonist	TRHR agonist	TRHR enhancer
CCOC(=O)N1CCC(Nc2c(N3CCN(c4cc(Cl)ccc4C)CC3)c(=O)c2=O)CC1	.	-30*	2	0	-1
CCCCOc1ccc(C(=O)NCC(=O)N2CC(C)OC(C)C2)cc1 (stereo not given)	1	-2	3	0	-1
O=C(CCCc1nc(-c2ccc(Cl)cc2)no1)N1CCOCC1	-6	-41*	2	1	-2
Cc1ccc(C(=O)NCCC(=O)N2CCOCC2)cc1	-5	-37*	1	1	1
CCCn1nc(-c2ccccc2)c2nc3ccccc3nc21	8	5	70*	16	-3
O=C(NCC12CC3CC(CC(C3)C1)C2)c1cc2nc(-c3ccc(Cl)cc3)cc(C(F)(F)F)n2n1	-2	7	-1	1	2
S=C(NCc1ccccc1)N1CCN(Cc2ccc3c(c2)OCO3)CC1	-3	-9	5	1	-4
COc1ccc(C(=O)NCc2ccc(Cl)c(Cl)c2)cc1OC	-3	6	2	0	1
O=C(CN1CCCN(Cc2cccc(F)c2)S1(=O)=O)Nc1ccc2c(c1)OCCO2	0	3	-2	-1	6
O=C(NCCN1CCCCC1)Nc1ccc(Br)cc1	-1	-60*	7	1	4
COc1ccccc1N1CCN(/N=C/c2ccccc2C(=O)O)CC1	-5	-50*	0	0	0
CCOc1ccc(Nc2cc(C(=O)NCc3ccccc3Cl)c3ccccc3n2)cc1	2	-10	-1	0	-3
COc1cn(CC(=O)Nc2ccccc2)c(CN2CCCCC2)cc1=O	-3	-27	0	0	3
CC(C)c1ccc2c(c1)NC(c1ccc(F)cc1)=NC(c1cccs1)=N2	4	7	0	0	7
COc1ccc(C2CC(c3ccccc3)=NN2C(=O)COC(=O)c2cccnc2Cl)cc1 (stereo not given)	-5	-12	8	-1	2
CCc1noc(C)c1C(=O)N1CCN(S(=O)(=O)c2cc(C)ccc2C)CC1	11	-31*	-1	0	-6
CN(C(=O)CC1C(=O)NCCN1Cc1ccc(F)c(F)c1)C1CCOCC1 (stereo not given)	-3	-42*	3	0	-1
Cc1ccc(S(=O)(=O)N(C)CCCC(=O)Nc2ccc(F)cc2)cc1	-3	-13	3	-1	-1
O=C(NCc1cccc(F)c1)c1ccc(-n2cnc3cccnc32)cc1	2	-3	0	-1	4
NS(=O)(=O)c1ccc(-n2nncc2C23CC4CC(CC(C4)C2)C3)cc1	-2	-91*	1	0	4
O=C(CC1(O)C(=O)N(CCc2ccccc2)c2ccc(Br)cc21)c1ccccc1O (stereo not given)	1	34	-3	3	-13
O=C(Cn1c(=O)oc2ccccc21)Nc1nnc(N2CCCCCC2)s1	-4	-1	4	-1	30*
CC(C)CCNCC(O)CON=C1c2ccccc2-c2ccccc21 (stereo not given)	4	8	50*	-1	5
CCn1c(=O)c(-[n+]2ccccc2)c(O)c2ccccc21	2	-35*	2	-1	-3
N[C@@H](CO)c1nnc([C@H](CCC(=O)O)NC(=O)C2CCNCC2)o1	-6	-38*	0	0	0
SMILES	D1 potentiator	D1 antagonist	D1 agonist	TRHR agonist	TRHR enhancer
CNS(=O)(=O)c1cccc(C(=O)NCC(c2ccco2)N(C)C)c1 (stereo not given)	1	-35*	0	0	-11
CCC(=O)N1CCCC(C(=O)c2ccc(-c3ccccc3)cc2)C1 (stereo not given)	-6	-30*	5	0	0
O=C(CN1CCOCC1)Nc1ccc(Cl)c(Cl)c1	0	-1	3	2	-1
Cc1c(Cl)cccc1NC(=O)CSc1nc(=O)[nH]c2c1CCC2	0	.	-2	0	-7
Cc1cc(C)cc(OCC(=O)NC(Cc2c[nH]c3ccccc23)C(=O)O)c1 (stereo not given)	-1	15	2	0	1
CCOC(=O)c1c(S(=O)(=O)N2CCCC(C(=O)Nc3cc(C)ccn3)C2)c(C)n(C)c1C (stereo not given)	-2	-33*	1	0	-4

Source: PubChem
